As usually defined, the residual activity is the signal under treatment as a percentage of the control signal.

The target of assay [1] is T1, Ephrin type-B receptor 1 (Homo sapiens) (UniProt P54762).
T1 sequence (whole entry): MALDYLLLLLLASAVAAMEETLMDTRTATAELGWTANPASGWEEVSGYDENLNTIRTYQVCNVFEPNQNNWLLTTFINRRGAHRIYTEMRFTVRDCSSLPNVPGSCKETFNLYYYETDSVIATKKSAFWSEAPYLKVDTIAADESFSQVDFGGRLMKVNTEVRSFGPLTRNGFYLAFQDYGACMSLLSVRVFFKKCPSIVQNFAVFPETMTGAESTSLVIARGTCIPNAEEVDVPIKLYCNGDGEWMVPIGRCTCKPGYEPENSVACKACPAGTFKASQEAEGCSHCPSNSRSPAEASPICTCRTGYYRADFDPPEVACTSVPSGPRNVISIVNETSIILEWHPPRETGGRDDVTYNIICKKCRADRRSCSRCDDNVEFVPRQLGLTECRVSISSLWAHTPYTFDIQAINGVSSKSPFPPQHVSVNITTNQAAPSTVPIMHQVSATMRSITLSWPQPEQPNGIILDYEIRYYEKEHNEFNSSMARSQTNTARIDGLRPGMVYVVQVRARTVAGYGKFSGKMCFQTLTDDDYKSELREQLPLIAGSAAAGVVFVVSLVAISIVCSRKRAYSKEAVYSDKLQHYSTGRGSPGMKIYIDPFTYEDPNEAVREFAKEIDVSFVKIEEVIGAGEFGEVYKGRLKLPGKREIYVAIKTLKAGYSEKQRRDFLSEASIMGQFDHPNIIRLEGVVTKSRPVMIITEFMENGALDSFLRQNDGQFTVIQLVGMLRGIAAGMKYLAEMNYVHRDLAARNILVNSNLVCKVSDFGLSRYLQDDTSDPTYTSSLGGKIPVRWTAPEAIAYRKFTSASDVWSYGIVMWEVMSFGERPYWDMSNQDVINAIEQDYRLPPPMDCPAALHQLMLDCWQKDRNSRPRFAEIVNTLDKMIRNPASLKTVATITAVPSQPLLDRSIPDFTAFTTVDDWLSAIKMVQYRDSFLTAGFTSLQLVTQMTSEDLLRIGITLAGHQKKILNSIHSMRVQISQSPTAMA
The settings on record: at 10 µM.

In assay [2] the target is T2, Ephrin type-B receptor 2 (Homo sapiens) (UniProt P29323).
T2 sequence (whole entry): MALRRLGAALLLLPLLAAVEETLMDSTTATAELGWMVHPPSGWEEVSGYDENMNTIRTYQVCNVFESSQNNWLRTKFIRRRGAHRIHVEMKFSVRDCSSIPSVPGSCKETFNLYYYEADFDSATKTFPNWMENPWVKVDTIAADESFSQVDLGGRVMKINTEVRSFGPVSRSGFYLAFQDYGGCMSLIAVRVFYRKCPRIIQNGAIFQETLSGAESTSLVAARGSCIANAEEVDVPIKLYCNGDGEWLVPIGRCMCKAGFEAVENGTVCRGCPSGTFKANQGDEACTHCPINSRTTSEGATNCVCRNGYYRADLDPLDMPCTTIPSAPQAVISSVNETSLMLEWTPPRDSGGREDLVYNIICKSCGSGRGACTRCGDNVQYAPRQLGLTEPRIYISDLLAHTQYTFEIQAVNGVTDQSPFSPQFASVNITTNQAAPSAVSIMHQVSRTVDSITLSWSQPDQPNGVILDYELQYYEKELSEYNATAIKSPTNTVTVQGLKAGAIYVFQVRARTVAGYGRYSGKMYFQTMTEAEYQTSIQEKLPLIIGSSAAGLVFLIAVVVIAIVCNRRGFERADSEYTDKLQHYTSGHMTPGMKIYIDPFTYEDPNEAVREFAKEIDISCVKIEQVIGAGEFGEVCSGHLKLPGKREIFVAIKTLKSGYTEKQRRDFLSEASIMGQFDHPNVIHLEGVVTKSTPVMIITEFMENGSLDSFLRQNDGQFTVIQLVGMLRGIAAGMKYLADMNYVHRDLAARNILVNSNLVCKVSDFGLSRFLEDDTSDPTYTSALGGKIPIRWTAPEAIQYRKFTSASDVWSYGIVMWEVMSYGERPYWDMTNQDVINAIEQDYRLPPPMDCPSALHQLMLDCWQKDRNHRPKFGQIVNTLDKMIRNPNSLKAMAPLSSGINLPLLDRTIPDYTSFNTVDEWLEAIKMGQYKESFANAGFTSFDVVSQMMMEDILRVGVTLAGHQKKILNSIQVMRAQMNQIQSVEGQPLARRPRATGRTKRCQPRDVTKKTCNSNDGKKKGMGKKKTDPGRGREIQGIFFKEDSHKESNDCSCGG
The settings on record: at 1 µM.

The target in assay [3] is T2, Ephrin type-B receptor 2 (Homo sapiens). The settings on record: at 10 µM.
Assay [4] concerns the target T3, Ephrin type-B receptor 3 (Homo sapiens) (UniProt P54753).
T3 sequence (whole entry): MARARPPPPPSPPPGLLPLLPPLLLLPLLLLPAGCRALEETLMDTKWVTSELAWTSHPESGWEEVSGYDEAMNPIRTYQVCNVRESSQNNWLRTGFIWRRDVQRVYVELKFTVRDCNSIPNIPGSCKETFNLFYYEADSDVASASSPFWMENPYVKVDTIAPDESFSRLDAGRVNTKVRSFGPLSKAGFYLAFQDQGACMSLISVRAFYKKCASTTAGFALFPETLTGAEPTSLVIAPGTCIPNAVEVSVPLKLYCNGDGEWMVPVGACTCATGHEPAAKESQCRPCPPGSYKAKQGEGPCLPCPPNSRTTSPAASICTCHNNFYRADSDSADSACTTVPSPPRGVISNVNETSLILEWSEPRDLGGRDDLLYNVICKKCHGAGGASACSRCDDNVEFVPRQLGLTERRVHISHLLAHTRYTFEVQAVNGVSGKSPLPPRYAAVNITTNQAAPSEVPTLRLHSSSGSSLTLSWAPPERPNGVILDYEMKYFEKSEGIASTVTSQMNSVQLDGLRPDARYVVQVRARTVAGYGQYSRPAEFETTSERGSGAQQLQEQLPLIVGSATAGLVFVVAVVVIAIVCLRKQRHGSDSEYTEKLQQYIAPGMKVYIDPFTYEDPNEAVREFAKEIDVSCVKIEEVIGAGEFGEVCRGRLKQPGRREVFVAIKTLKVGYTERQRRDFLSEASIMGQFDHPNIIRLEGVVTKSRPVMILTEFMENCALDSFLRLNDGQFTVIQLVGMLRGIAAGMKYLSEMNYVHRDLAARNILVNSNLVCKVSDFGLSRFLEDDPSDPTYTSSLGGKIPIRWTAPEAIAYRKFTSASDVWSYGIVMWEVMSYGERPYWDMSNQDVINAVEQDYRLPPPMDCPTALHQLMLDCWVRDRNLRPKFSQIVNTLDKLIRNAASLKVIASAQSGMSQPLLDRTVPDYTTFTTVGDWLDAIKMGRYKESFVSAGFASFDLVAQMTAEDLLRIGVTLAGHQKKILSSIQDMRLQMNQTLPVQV
The note with it: at 1 µM.

For assay [5], the target named is T3, Ephrin type-B receptor 3 (Homo sapiens). The settings on record: at 10 µM.
Assay [6] concerns the target T4, Ephrin type-B receptor 4 (Homo sapiens) (UniProt P54760).
T4 sequence (whole entry): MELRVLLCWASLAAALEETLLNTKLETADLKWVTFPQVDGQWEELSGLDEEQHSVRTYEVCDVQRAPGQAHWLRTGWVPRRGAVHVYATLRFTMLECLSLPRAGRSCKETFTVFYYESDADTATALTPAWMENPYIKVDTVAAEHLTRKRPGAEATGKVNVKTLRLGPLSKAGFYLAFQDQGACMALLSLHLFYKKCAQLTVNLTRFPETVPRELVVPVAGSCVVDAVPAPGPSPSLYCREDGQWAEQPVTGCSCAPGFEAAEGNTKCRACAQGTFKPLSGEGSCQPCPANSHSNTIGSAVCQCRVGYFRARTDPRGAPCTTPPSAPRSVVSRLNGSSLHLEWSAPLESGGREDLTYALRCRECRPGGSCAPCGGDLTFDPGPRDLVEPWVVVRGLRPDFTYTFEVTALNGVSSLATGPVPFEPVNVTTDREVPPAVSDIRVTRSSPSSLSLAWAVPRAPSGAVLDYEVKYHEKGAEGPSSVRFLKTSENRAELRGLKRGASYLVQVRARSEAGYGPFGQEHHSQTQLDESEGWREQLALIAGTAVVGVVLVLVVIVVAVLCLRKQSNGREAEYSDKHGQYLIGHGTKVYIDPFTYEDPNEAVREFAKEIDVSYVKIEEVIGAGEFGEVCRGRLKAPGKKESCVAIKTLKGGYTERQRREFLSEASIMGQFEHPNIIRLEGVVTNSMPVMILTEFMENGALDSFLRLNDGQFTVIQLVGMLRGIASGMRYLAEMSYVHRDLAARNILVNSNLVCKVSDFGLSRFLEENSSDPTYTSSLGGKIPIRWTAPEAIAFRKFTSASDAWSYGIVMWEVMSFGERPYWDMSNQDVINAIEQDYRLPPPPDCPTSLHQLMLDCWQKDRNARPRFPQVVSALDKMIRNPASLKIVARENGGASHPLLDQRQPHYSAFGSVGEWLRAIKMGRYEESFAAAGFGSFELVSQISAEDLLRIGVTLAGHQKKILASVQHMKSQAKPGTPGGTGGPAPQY
The settings on record: at 1 µM.

Assay [7] has as its target T4, Ephrin type-B receptor 4 (Homo sapiens). The note with it: at 10 µM.
Assay [8] has as its target Receptor tyrosine-protein kinase erbB-4 (Homo sapiens) (UniProt Q15303). The settings on record: at 1 µM.
For assay [9] the target is unchanged. The settings on record: at 10 µM.
Assay [10] addresses Focal adhesion kinase 1 (Homo sapiens) (UniProt Q05397). The note with it: at 1 µM.

Structures are written as SMILES.

Chain of Receptor tyrosine-protein kinase erbB-4 (Homo sapiens) (Q15303 whole entry): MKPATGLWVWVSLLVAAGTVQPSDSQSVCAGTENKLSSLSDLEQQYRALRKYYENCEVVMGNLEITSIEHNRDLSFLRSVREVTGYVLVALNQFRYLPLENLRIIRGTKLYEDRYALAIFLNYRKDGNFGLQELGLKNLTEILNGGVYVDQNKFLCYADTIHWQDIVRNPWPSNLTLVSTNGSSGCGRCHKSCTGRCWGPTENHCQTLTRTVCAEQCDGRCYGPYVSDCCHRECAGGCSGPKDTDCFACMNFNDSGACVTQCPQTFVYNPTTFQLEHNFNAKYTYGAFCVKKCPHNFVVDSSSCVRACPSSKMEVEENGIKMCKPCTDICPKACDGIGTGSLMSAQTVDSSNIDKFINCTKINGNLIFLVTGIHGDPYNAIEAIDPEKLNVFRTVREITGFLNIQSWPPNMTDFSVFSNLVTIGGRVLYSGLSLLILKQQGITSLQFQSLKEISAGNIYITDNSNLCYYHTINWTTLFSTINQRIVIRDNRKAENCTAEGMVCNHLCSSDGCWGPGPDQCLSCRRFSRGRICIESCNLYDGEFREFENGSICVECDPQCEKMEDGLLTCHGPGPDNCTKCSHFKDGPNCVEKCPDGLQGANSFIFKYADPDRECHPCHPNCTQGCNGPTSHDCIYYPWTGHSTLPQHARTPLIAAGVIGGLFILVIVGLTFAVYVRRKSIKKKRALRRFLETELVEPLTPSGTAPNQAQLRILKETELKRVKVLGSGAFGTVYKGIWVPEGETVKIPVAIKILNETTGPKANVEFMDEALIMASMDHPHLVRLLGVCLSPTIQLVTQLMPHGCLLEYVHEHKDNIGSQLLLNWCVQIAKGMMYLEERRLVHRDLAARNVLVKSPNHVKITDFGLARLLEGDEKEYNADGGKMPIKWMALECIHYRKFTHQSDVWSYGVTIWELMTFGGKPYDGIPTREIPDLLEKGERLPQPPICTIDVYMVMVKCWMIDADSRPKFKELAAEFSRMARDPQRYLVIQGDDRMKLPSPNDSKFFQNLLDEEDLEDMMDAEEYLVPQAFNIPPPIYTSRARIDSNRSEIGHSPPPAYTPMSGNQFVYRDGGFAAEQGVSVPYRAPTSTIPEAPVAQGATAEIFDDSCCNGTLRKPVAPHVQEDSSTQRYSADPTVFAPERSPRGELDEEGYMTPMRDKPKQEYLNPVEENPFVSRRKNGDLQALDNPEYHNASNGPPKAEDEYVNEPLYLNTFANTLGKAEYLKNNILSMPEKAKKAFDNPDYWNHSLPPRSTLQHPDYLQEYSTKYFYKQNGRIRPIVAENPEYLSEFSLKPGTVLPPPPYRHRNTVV
Chain of Focal adhesion kinase 1 (Homo sapiens) (Q05397 2-1052 limits assumed): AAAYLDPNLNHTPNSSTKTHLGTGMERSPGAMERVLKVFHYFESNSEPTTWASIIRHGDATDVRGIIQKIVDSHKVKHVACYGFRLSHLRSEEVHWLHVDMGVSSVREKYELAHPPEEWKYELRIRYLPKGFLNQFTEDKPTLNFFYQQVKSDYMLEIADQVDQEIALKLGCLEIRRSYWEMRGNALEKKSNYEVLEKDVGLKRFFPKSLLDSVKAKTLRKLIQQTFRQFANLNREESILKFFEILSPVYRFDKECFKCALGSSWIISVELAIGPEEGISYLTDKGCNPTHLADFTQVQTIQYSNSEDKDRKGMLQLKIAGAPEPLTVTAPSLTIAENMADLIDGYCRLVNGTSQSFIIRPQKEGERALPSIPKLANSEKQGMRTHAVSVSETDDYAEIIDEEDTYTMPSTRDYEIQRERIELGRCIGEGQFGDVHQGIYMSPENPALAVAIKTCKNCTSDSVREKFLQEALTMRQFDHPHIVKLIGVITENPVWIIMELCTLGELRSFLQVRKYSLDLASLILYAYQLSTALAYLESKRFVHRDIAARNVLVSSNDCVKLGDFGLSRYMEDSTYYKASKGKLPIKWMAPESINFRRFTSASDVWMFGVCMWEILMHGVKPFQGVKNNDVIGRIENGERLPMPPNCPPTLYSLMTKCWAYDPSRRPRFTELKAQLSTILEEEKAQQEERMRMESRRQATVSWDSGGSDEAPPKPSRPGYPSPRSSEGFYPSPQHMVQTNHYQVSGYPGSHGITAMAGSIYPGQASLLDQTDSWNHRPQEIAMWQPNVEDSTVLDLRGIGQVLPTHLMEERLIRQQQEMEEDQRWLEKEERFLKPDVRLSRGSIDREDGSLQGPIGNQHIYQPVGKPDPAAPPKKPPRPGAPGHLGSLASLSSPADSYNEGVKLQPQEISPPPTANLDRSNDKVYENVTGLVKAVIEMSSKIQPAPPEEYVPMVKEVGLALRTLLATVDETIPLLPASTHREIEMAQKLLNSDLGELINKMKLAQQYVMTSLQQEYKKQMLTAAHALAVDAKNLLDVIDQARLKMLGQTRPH

In the case of `CC(C)n1cnc2c(NCc3ccccc3)nc(NCCCO)nc21`, the residual activity in [1] was 79%; in [2], 111%; in [3] it was 115%; in [4] it was 121% (inactive); in assay [5], 104%; in assay [6], 100%. Further, the residual activity came to 88% in assay [7], 52% in assay [8], 45% in assay [9] and 97% in assay [10].

The record behind these values is ChEMBL document CHEMBL2218924, “A broad activity screen in support of a chemogenomic map for kinase signalling research and drug discovery” (Biochem J, 2013).
